Results taken from the supplement of paper PMC10338343.
± gives the standard deviation.

What follows are sequences tested on MILI (PIWIL2) piRISC loaded with L1MC piRNA (26 nt) (assay: pre-steady-state target cleavage rate (min^-1); guide: L1MC piRNA 5'p-UAACUAAAUACUAUGCAAGCUGUAGG; MIWI and MILI are mouse PIWI proteins and EfPiwi is from a freshwater sponge; tags in brackets are library labels; higher = faster piRNA-guided slicing of the target). Conditions: auxiliary factor: 500 nM mouse GTSF1.
Procedure, shortened: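 In Cleave-'n-Seq, a transcribed, DNA-blocked target RNA library (0.1 nM) was combined with 1 nM active affinity-purified piRISC bearing one synthetic guide, with or without 500 nM GTSF1 partner protein. Reactions ran in HEPES–potassium acetate buffer at 33 °C for 0–8 or 0–960 min. Uncleaved targets were sequenced and normalised to depth and to weakly complementary targets, three trials were pooled, and k3 was capped at 0.0001 min^-1. The pre-steady-state cleavage rate was obtained by fitting a burst-and-steady-state model.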

| Sequence | pre-steady-state target cleavage rate |
| --- | --- |
| UCCUGGAUGUCCUAGCAUAGUAUUUAGAUA | 0.0302 ± 0.007 |
| UCCUGGUACAGCUUGCUAAGUAUUUAGUAA | 0.036 ± 0.012 |
| UCCUGGAUGUCCUUGCUAUGUAUUUAGUAA | 0.00762 ± 0.0042 |
| UCCUGGAUCUCGUUGCAUAGUAUUUUCAAA | 0.0482 ± 0.013 |
| UCCUGGAUGUCCUUGCAUAGUAUUAGUUA | 0.0068 ± 0.004 |
| UCCUGGAUCAGCAACCAUAGUAUUUAGUAA | 0.0962 ± 0.012 |
| UCCUGGAUGUCCUUGGAUACUAUUUAGUUA | 0.0119 ± 0.0061 |
| UCCUGGUACAGCUUGCAUAGUAUUAUCUUA | 0.0311 ± 0.014 |
| UCCUGGAUGACGAUGCAUAGUAUUUAGAAA | 0.139 ± 0.035 |
| UCCUCCUACAGCUUGCAAUGUAUUUACAAA | 0.0431 ± 0.011 |
| UCCUGGAACAGCUUGCAUAGCUAUUUAGUUA | 0.00904 ± 0.0044 |
| UCCUGGUACAGCUUGCAUAGUAAAUUCAAA | 0.0147 ± 0.0074 |
| UCCUGGAUGAGCAUCCAUAGUAUUUAGUUA | 0.231 ± 0.059 |
| UCCUGGAUGUGCUUGCAUUGUAUUUAGUAA | 0.0856 ± 0.015 |
| UCCUGGAACAGCUUGCAAUCUAUUUAGUUA | 0.0258 ± 0.0054 |
| UCCUGGAUGUCCUUGGAAAGUAUUUAGUUA | 0.0226 ± 0.0071 |
| UCCUGGUACAGCUUGCAUAGAAUUUAGUAA | 0.0567 ± 0.024 |

| Sequence | pre-steady-state target cleavage rate |
| --- | --- |
| UCCUCCUACAGCUUGCAUAGUAAUAAGUUA | 0.129 ± 0.021 |
| UCCUGGAUGUCGAUGCAUAGUAUUGAGUUA | 0.0608 ± 0.013 |
| UCCUGGUACAGCUUGCAUAGUAUAAUCAAA | 0.0264 ± 0.0091 |
| UCCUGGAACAGCUUGCAUAGGAUUUAGUUA | 0.00777 ± 0.0035 |
| UCCUGGAUGUGCUUGCAUAGUAUUUUGAAA | 0.00858 ± 0.0064 |
| UCCUGGUACAGCUUGCAUACUAUAUAGUUA | 0.0326 ± 0.013 |
| UCCUGGAUCAGCUUGCAUAGUAUAUACAAA | 0.0964 ± 0.023 |
| UCCUGGAUCAGCUUGCAAUGUAUUUACAAA | 0.0196 ± 0.0061 |
| UCCUGGAUGAGGUUGCAUAGAAUUUAGUUA | 0.00935 ± 0.0046 |
| UCCUGGAUGUCGUUGCAUAGUAUAUAGUAA | 0.0526 ± 0.018 |
| UCCUGGAUGAGCUUGCAUAGUAAAUAGUAA | 0.0816 ± 0.026 |
| UCCUGGAUGUGCUUGCAUAGUAUAUUGUUA | 0.0146 ± 0.0062 |
| UCCUCCUACUCGUUGCAUAGUAUUUUCAAA | 0.0494 ± 0.013 |
| UCCUGGAUCAGCUUGCCAUAGUAUUUAGUUA | 0.0992 ± 0.014 |
| UCCUGGAACAGCUUGCAUUGAAUUUAGUUA | 0.0179 ± 0.006 |
| UCCUGGAUGUCGAAGCAUAGUAAUUAGUUA | 0.00988 ± 0.0037 |
| UCCUGGAUGUGCUUGCAUAGUAAAAAGUUA | 0.0196 ± 0.0079 |

Same assay, conditions: auxiliary factor: none (no GTSF1)

| Sequence | pre-steady-state target cleavage rate |
| --- | --- |
| UCCUGGAUGUCGAACGUUAGCAUUUAGUUA | < 0.0001 |
| UCCUGGUACAGCUUGCAUACUUUUUAGUUA | 0.00598 ± 0.0037 |
| UCCUGGAUGUCGAACGUAAGUAUUUUGUUA | < 0.0001 |
| UCCUGGAUGUCGAACCAUAGUAAAUAGUUA | < 0.0001 |
| UCCUGGAUGUCGAACCAUUCUAUUUAGUUA | < 0.0001 |
| UCCUGGAUGUCGAACCAUACUAUUAAGUUA | < 0.0001 |
